This is a sample that favours compounds with a hit; in the whole collection about 4.2% have one here.
tim23-1 inh: growth inhibitors of tim23-1 mutant yeast, primary screen, luminescence, uHTS; S. cerevisiae tim23-1 growth, BacTiter-Glo luminescence, 24 h; inhibition, % at 20 µM; hit rate 1.3% among 330,000;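 active = growth inhibition of the mutant yeast at or above 50%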;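 note: temperature-sensitive mutant grown at 25 °C; plate controls were DMSO-treated mutant yeast for no effect and medium wells lacking yeast for full effect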
tim10-1 inh: growth inhibitors of tim10-1 mutant yeast, primary screen, luminescence, uHTS | hit rate 2.2% among 330,000 | inhibition, % at 20 µM | S. cerevisiae tim10-1 ts strain growth, BacTiter-Glo, 24 h;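 active = inhibition of at least 40%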;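 note: mutant grown at 25 °C; 0% = DMSO wells with yeast and 100% = wells holding no yeast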
NALP3 yeast inh: NALP3 inflammasome inhibitors in reconstituted yeast, primary screen, luminescence, uHTS; Yeast reconstituted NLRP3/ASC/caspase-1, beta-gal luminescence, 24 h; inhibition, % at 10 µM; hit rate 0.39% among 330,000; AID 2825, 2010;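 active = inhibition of 50% or more; inactive = inhibition below 50%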;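 note: plate controls were induced DMSO wells for no effect and uninduced yeast grown without galactose for full effect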
V-ATPase pH: regulators of yeast V-ATPase proton pumping, primary screen, pHLuorin cytosolic pH fluorescence | S. cerevisiae | response, % at 10 µM | hit rate 0.37% among 350,000; in the data active = response mostly above about 7.3%, no sharp cut-off; inactive = mostly below about 5.4%; note: actives read high
TIM10 inh: growth inhibitors of isogenic TIM10 control yeast, primary screen, counter-screen for tim10-1 yeast inhibitor project, luminescence, uHTS; S. cerevisiae TIM10 strain growth, BacTiter-Glo luminescence, 24 h; inhibition, % at 10 µM; hit rate 1.4% among 330,000; AID 463195, 2010;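 active = inhibition of 40% or more at the single tested concentration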;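 note: wild-type TIM10 isogenic control strain grown at permissive 25 °C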
NALP1 inh: NALP1 inflammasome inhibitors in reconstituted yeast, colorimetric, S. cerevisiae, triplicate retest | hit rate 0.61% among 280,000 | inhibition, % at 10 µM | S. cerevisiae NALP1/ASC/caspase-1 growth, X-gal OD620, 72 h | AID 2071, 2009; in the data active = inhibition mostly above about 24%, no sharp cut-off; inactive = mostly below about 32%
tim10-1 confirm: growth inhibitors of tim10-1 mutant yeast, confirmation, single concentration, luminescence, S. cerevisiae; S. cerevisiae tim10-1 ts strain growth, BacTiter-Glo, 24 h; hit rate 56% among 7,400; inhibition, % at 20 µM; shares compounds with tim10-1 inh;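 active = inhibition of yeast growth at or above a set limit in either of two repeat tests at 20 µM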;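 note: tim10-1 mutant grown at permissive 25 °C to find synthetic lethal compounds; 0% = DMSO yeast wells and 100% = medium wells without yeast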
Starred values were filed as active, the others as inactive; x = not tested or not shown.

SMILES	tim23-1 inh	tim10-1 inh	NALP3 yeast inh	V-ATPase pH	TIM10 inh	NALP1 inh	tim10-1 confirm
CCc1ccc2[nH]c(=O)c(C3C(C#N)=C(N)Oc4c3ccc3cccnc43)cc2c1 (centres undefined)	36	41*	20	-6	25	-22	12
CCCN(CC(=O)Nc1ccccc1C)C(=O)C1CCN(C(=O)Nc2ccccc2)CC1	6	12	-3	-3	5	x	x
O=C(OCc1nc2ccccc2s1)C1CCN(S(=O)(=O)c2cccs2)CC1	39	48*	19	-5	34	6	25
O=Cc1ccccc1Oc1nc(N2CCOCC2)nc(N2CCOCC2)n1	47	45*	3	3	33	3	41*
COc1ccc(C(=O)C(CN2CCCC2)c2ccccc2)cc1 (centres undefined)	-26	45*	16	-3	38	16	43*
CCN1C(=O)C(CC(=O)Nc2ccc(OC)cc2)N(CCc2ccc(OC)cc2)C1=S (centres undefined)	48	47*	7	0	5	14	32*
c1ccc(Sc2nc(N3CCCCC3)nc(N3CCCCC3)n2)nc1	21	41*	30	3	23	x	21
COc1ccccc1N1CCN(C2CC(=O)N(c3cccc(Br)c3)C2=O)CC1 (centres undefined)	27	49*	18	3	11	-4	36*
CCCN(C(=O)c1cc(C)ccc1C)c1c(N)n(Cc2ccccc2)c(=O)[nH]c1=O	10	8	-1	5	12	x	x
Nc1c(N(Cc2ccco2)C(=O)COc2ccccc2)c(=O)[nH]c(=O)n1Cc1ccccc1	12	3	1	-1	9	x	x
Cc1cc(Cl)ccc1OCC(=O)OCC(=O)NC1CCCC1	7	-3	10	0	1	x	x
Cc1ccc2c(C)nc(N/C(N)=N/S(=O)(=O)c3ccc([N+](=O)[O-])cc3)nc2c1	30	42*	41	-6	25	32	26
CCOC(=O)CSc1ccc(S(=O)(=O)N2CCCCC2)cc1[N+](=O)[O-]	7	9	0	0	16	30	x
CC1CCC/C(=N\Nc2ccc(Cl)c(C(=O)O)c2)C1 (centres undefined)	3	9	19	2	-14	18	x
Nc1cccnc1S(=O)(=O)c1cccc(C(F)(F)F)c1	7	2	-45	-2	12	x	x
COc1ccc(Br)cc1C(=O)Nc1cccc(NC(=O)c2ccco2)c1	49	42*	5	-1	14	5	31*
Oc1ccccc1/C=N/NC(=S)NCCc1ccccc1	x	x	x	0	x	4	x
CCOC(=O)C1CCN(S(=O)(=O)c2ccc(OC)c(Cl)c2Cl)CC1	14	40*	10	2	23	6	5
CCCCCCCCCS(=O)(=O)N/N=C/c1cccc([N+](=O)[O-])c1	24	42*	11	5	14	28	30
COc1ccc(NC(=O)CC2C(=O)N(Cc3cccs3)C(=S)N2C(C)C)cc1 (centres undefined)	5	13	-10	-2	17	15	x
CCCNC(=O)C1Cc2cc(S(=O)(=O)N3CCCC3)ccc2N1C(C)=O (centres undefined)	-11	8	3	-2	-4	-8	x
CN(C)c1ccc(C(=S)N2CCN(S(=O)(=O)c3ccccc3)CC2)cc1	21	40*	-4	-5	19	10	20
COc1ccc(-c2cc(C(=O)N3CCN(c4ncccn4)CC3)c3ccccc3n2)cc1OC	29	17	17	-2	19	x	x
Cc1nc2ccc(NS(=O)(=O)c3ccc(C)c(C)c3)cc2s1	33	42*	30	-3	28	-2	12
O=C(CN1CCN(c2ccccc2O)CC1)NNC(=O)c1ccc(Cl)cc1	5	-10	-1	1	-4	13	x
SMILES	tim23-1 inh	tim10-1 inh	NALP3 yeast inh	V-ATPase pH	TIM10 inh	NALP1 inh	tim10-1 confirm
CC1CCCC(C)N1/N=C/C=C/c1ccccc1[N+](=O)[O-] (centres undefined)	19	41*	-4	-2	9	11	13
CCOC(=O)/C=C/[C@H]1Cc2ccccc2CO1	4	8	4	-4	-3	x	x
CN(C)Cc1c(C(=O)N/N=C/c2ccc(OCc3ccc(F)cc3)cc2)nnn1-c1nonc1N	4	-9	-3	7	-8	19	x
CC1(C)CC2CC(C)(CN2S(=O)(=O)c2cccc(N)c2)C1 (centres undefined)	27	48*	2	2	35	7	39*
CCCCNC(=S)N1CCn2cccc2C1c1ccc(F)cc1 (centres undefined)	-2	44*	1	3	15	1	21
CCCc1cc(C(=O)NNC(=S)Nc2cccc(C)c2)cs1	41	47*	5	2	24	11	15
O=S(=O)(c1ccc(-c2csc(-c3cccnc3)n2)cc1)N1CCOCC1	24	42*	-50	9	16	2	23
Cc1cccn2c(=O)c3cc(C(=O)NC4CCCC4)c(=N)n(CC4CCCO4)c3nc12 (centres undefined)	3	-4	0	3	5	4	x
CCOC(=O)C1CCCN(C2=NC(=O)/C(=C/c3ccc(OC)cc3)S2)C1 (centres undefined)	33	47*	10	0	20	20	31*
Cc1ccc(CS(=O)(=O)c2ccc(C(=O)N3CCN(c4ccccn4)CC3)cc2[N+](=O)[O-])cc1	33	47*	22	1	15	12	24
CCCS(=O)(=O)Nc1cccc(-c2nc3cccnc3s2)c1	23	20	4	0	4	25	x
Cc1ccccc1N/N=C/c1c(C)nc2ccccn12	31	45*	25	3	17	24	24
O=C1OC(c2ccco2)=N/C1=C\c1ccc(-c2cccc(C(F)(F)F)c2)o1	29	46*	10	-3	27	22	23
COc1ccc(-c2nnc(SCc3nnc(-c4cccs4)o3)n2CC2CCCO2)cc1 (centres undefined)	17	20	8	1	-3	x	x
Cc1ccc(N2Cc3ccccc3C2=S)cc1	31	42*	31	-4	3	41	26
C#CCN1C(=O)C2C(C(=O)NC)C3C=CC2(O3)C1C(=O)NCc1ccc(OC)cc1 (centres undefined)	14	8	5	-3	0	9	x
Cc1nn(-c2ccc3ccccc3c2)c(=O)c2ccccc12	40	40*	6	-1	35	4	28
c1cncc(CNc2nc(-c3cccnc3)nc3ccccc23)c1	20	13	15	-1	-14	11	x

Assay outcomes from PubChem BioAssay.
